# A selection: hits, their analogues and other compounds. The true share with any hit is near 3.6%.
# Pf apPOL block – Pf-apPOL DNA polymerase inhibition | Recombinant Pf-apPOL, molecular beacon fluorescence, 1.5 h | inhibition, % at 10 µM | 210,000 compounds, 0.25% hits
# mHTT CaM bind – inhibitors of human mutant huntingtin-calmodulin interaction; P42858; AlphaScreen His-mHTT/GST-CaM binding, luminescence; inhibition, % at 15 µM; 190,000 compounds, 3.6% hits;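 also: 0% = both proteins with DMSO and 100% = one protein alone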
# An asterisk follows results filed as active; i = inactive; . = not tested or not shown; + = active, no number. Rule as the data show it: active = inhibition above about 50%; inactive = the rest.
SMILES,Pf apPOL block,mHTT CaM bind
Nc1nc(Cl)cc(=O)[nH]1,.,-1
Cc1nnc(NC(=O)c2ccc(S(=O)(=O)N(CC(C)C)CC(C)C)cc2)o1,-74,51*
CC12CC(=O)C(C)(C1)C1C(=O)N(c3ccc(O)cc3)C(=O)C12 (stereo not drawn),1,-1
Cc1ccc(C(=O)N2CCc3sc(C(=O)N4CCC5(CC4)OCCO5)cc3C2)cc1,-4,5
CSc1nc(C)nc(NC=C(C#N)S(=O)(=O)c2ccccc2Cl)n1,-8,.
COc1ccc(NC(=O)CCC2CCCN(c3cc(NC4CC4)ncn3)C2)c(OC)c1 (stereo not drawn),-8,60*
COc1cccc(C(=O)N2CCN=C2SC)c1OC,-3,5
OC(CN1c2ccccc2Sc2ccccc21)Cn1cnc(-c2ccccc2)c1-c1ccccc1 (stereo not drawn),.,100*
Cc1ccc(S(=O)(=O)NCCC2CCN(C(=O)c3ccccc3)CC2)c(C)c1,-1,53*
CCN1CCN(Cc2c(O)ccc3c2OC(=Cc2ccccc2)C3=O)CC1,-17,7
COc1cc(SC)ccc1C(=O)Nc1nc2ccc(S(C)(=O)=O)cc2s1,0,63*
CN(CCc1ccccn1)Cc1ccccc1Br,1,-1
Cc1cccc(NC(=O)C2C(c3ccccc3)C2(Cl)Cl)c1C (stereo not drawn),67*,-9
C/C(=N/Nc1nnc(C)c(=O)[nH]1)C(=O)O,.,+
O=C1OC(c2cccc(F)c2)=N/C1=C\c1ccc(F)cc1,-3,6
O=Cc1ccccc1OCc1cccc(C(=O)O)c1,-7,5
CCOc1ccc(C(=O)N2CC(=O)Nc3ccc(C)cc3C2c2ccc(F)cc2)cc1OCC (stereo not drawn),0,65*
COc1ccc(NC(=O)C2CCN(C(=O)c3ccc(F)cc3)CC2)c(OC)c1,3,3
CC(=O)N1c2ccccc2NC2=C(C(=O)CC(C)(C)C2)C1CC1CC=C(C)C1(C)C (stereo not drawn),0,31
CC(C)c1ccc(-c2csc(NC(=O)C3C4CCC(O4)C3C(=O)O)n2)cc1 (stereo not drawn),6,-1
COc1ccc(OC)c(CN2CCc3nc(N4CCN(c5ccccn5)CC4)ncc3C2)c1,-2,50*
COc1ccc2oc(C)c(C(=O)O)c2c1,3,0
O=C(COc1ccc(Cl)cc1)NCCSc1c[nH]c2ccccc12,-6,17
COc1ccccc1-n1nc(C(=O)N2CCC(C)CC2)c2ccccc2c1=O,0,-5
CC(=O)c1cccc(NC(=O)Cn2cnc(-c3ccccc3)cc2=O)c1,2,-9
SMILES,Pf apPOL block,mHTT CaM bind
CC1=NN(c2ccc(Cl)c(C(=O)O)c2)C(=O)/C1=C/c1ccc(F)cc1,0,5
CCNC(=O)c1ccccc1-c1ccccc1C(=O)O,-3,-5
COc1ccc(NC(=O)CSc2nnc3c4ccccc4n(C)c3n2)cc1,-9,10
COc1ccc(/C=C2\C(=O)Nc3ccc(Br)cc32)cc1O,-8,99*
CC(C)C(=O)OCCCN1C(=O)CCC12CCC(c1ccccc1)CC2 (stereo not drawn),-9,70*
O=[N+]([O-])c1ccc(C=NC2=NN(c3ccccc3)CC2)cc1,3,59*
O=C1NN(c2ccc(F)cc2)C(=O)/C1=C/c1cccc([N+](=O)[O-])c1,1,13
COc1cc(C(O)CO)ccc1O (stereo not drawn),-5,.
O=C1C(=C2C/C(=N/O)c3ccccc32)C(=O)c2ccccc21,.,+
CC(C)CCNC(=O)C1(C)CCC(=O)N1CCCN1CCN(c2cccc(Cl)c2)CC1 (stereo not drawn),1,22
COc1ccccc1C(=O)N1CCCC(c2ccnc(-c3cccc(F)c3)n2)C1 (stereo not drawn),-4,51*
NC(=S)N/N=C/c1c2ccccc2cc2ccccc12,.,i
Cc1ccc(C)c(Cc2c(C)nc3c(C(=O)NC(C)C)cnn3c2C)c1,-9,79*
Cn1c(Cl)cnc1C1CC(=O)c2cc(Cl)ccc2O1 (stereo not drawn),0,16
O=C1C(=O)N(C(c2ccccc2)c2ccc(Cl)cc2)c2ccccc21 (stereo not drawn),-2,93*
O=C1CCN(Cc2ccccc2)CCN1[C@H](COc1ccccc1)Cc1ccccc1,-2,86*

# Source: PubChem (University of Kansas High Throughput Screening Laboratory)
